ERK AVP inh – qHTS Assay for Inhibitors of the ERK Signaling Pathway using a Homogeneous Screening Assay | HEK293-V1b, vasopressin-stimulated pERK AlphaScreen | AID 995, 2007 | Potency, µM (highest dose often 57.5 µM), actives largely listed as inhibitors | 0.99% of 72,000 active; note: nearly all actives have a fitted effect of over 55% in size
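HEK293 cells stably expressing V1b receptor, seeded overnight in 1% FBS, were treated with compounds for 30 min at 37C, then stimulated 5 min with 25 nM vasopressin; phospho-ERK read by AlphaScreen SureFire after lysis.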
Tau filament bind – qHTS Assay for Tau Filament Binding; AID 596, 2007; recombinant tau filaments, thioflavin S fluorescence, 15 h; filaments grown with octadecylsulfate alongside compound; 2% of 71,000 active; Potency, µM (highest dose often 57.1 µM); Microtubule-associated protein tau (Homo sapiens), P10636;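 note: actives lower thioflavin S fluorescence by blocking filaments or displacing dye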
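Read-out: ThS fluorescence, 450 nm excitation/510 nm emission; lower signal marks blocked filament formation or displaced dye. Tau at 1 uM with 30 uM ODS, 10 uM ThS, 5 mM DTT, 100 mM NaCl, 10 mM HEPES pH 7.4; 15 h, 37 C.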
Caspase-1 inhib – qHTS Assay for Allosteric/Competitive Inhibitors of Caspase-1 | 0.03% of 75,000 active | Potency, µM (titrated, usually from 57.5 µM), actives largely listed as inhibitors | Caspase-1 enzyme, Ac-WEHD-AFC fluorogenic rate
Casp7 inh – qHTS Assay for Allosteric/Competitive Inhibitors of Caspase-7; P55210; recombinant caspase-7, Ac-DEVD-AFC fluorescence rate; Potency, µM (top dose mostly 57.5 µM), usual class: inhibitors; 0.02% of 75,000 active; active = well fitted inhibition curve with a large enough effect in the main read-out, with a control signal flat, not every such curve was filed as active; inconclusive = small, poorly fitted or top-dose-only effect, or a change in a side signal
15-hLO inh – qHTS Assay for Inhibitors of 15-hLO (15-human lipoxygenase); AID 887, 2007; 1.4% of 74,000 active; Polyunsaturated fatty acid lipoxygenase ALOX15 (Homo sapiens), P16050; Potency, µM (titrated, usually from 57.1 µM), usual class: inhibitors; purified 15hLO-1, xylenol orange hydroperoxide absorbance; note: nearly all actives have a fitted effect of over 55% in size
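Inhibition is scored from a chromogenic endpoint. After 15 min enzyme-compound contact, arachidonic acid (50 uM final) reacts 6 min with 40 nM 15hLO-1 at room temperature, then Fe-XO reagent is added for 30 min and absorbance ratio recorded.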
Large screens that a line does not name were inactive. Only some compounds are listed: those with a hit (about 3.9% of all), similar ones and a draw of the others. Unless noted, calls come from the whole dose curve; as a rule, active = well fitted curve in the direction sought with a large enough effect; inconclusive = small, poorly fitted or top-dose-only effect, or another doubt; inactive = no such curve, though single readings can be large; an effect the other way counts as inactive or inconclusive.

N#CCCn1c(=O)cnc2cnc(N3CCOCC3)nc21	ERK AVP inh 6.3µM, Caspase-1 inhib inconclusive, Casp7 inh inconclusive
CCCCNC(=O)c1cc2c(=O)n3cccc(C)c3nc2n(Cc2ccccc2)c1=N	Tau filament bind 0.2µM, Casp7 inh inconclusive (no result: Caspase-1 inhib)
Oc1ccccc1C(=S)N1CCCCCC1	Tau filament bind 25µM, 15-hLO inh inconclusive
N#Cc1cccc(NC(=O)N2CC[C@@]3(CCCN(S(=O)(=O)c4ccccc4)C3)C2)c1	ERK AVP inh inconclusive
CC(=O)Nc1cccc(Cn2cccn2)c1	none
COc1ccc2[nH]cc(CCNc3ccnc(-c4ccccc4C)n3)c2c1	Tau filament bind 16µM, 15-hLO inh inconclusive
OC[C@H]1NC[C@H](O)[C@@H](O)[C@H]1O	15-hLO inh inconclusive
O=C(CSc1nc2scc(-c3ccco3)c2c(=O)n1-c1ccccc1)N1CCOCC1	ERK AVP inh inconclusive, 15-hLO inh 1.6µM
NC(=O)CSc1nc2scc(-c3ccco3)c2c(=O)n1-c1ccccc1	ERK AVP inh inconclusive
CCN1C=C(Cc2cccs2)C2=C(C1)C(c1cccs1)C(C#N)=C(N)O2 (configuration not stated)	Tau filament bind 4µM, 15-hLO inh 10µM
N#CC1=C(N)N2C(=C(C#N)C13CCCCC3)SC1CCCCC12O (configuration not stated)	ERK AVP inh inconclusive, 15-hLO inh 20µM
Cc1noc(C)c1-c1nccc(NCc2cccs2)n1	ERK AVP inh inconclusive
CN(C)CCC(=O)[C@@]1(O)CC[C@H]2[C@H]3CC=C4C[C@@H](O)CC[C@]4(C)[C@H]3CC[C@]21C	none
Cc1cc(-c2nnc(-c3ccccc3)c(-c3ccccc3)n2)c(C)o1	Tau filament bind 16µM, 15-hLO inh 25µM
COC(=O)[C@@H]1[C@@H](O)[C@]2(O)c3ccccc3O[C@]2(c2ccccc2)[C@H]1c1ccccc1	none (no result: Tau filament bind)
O=C(c1ccncc1)N1CCC2(CCN(Cc3ccncc3)CC2)CC1	none
COC(=O)N1CCC2(CCN(Cc3ccccc3)CC2)CC1	none
CC(C)(C)c1cc(CN2CCCC(O)C2)c(O)c(C(C)(C)C)c1 (configuration not stated)	ERK AVP inh inconclusive, Tau filament bind 5µM
CCN(CC)c1ccc(NC(=O)Nc2cccc(C(C)=O)c2)cc1	ERK AVP inh inconclusive, Tau filament bind 20µM
Brc1ccc2[nH]c3nc(SCCN4CCOCC4)nnc3c2c1	Tau filament bind 13µM
COc1ccccc1CNC(=O)c1cc2sccc2n1C	none
Cc1cc(=O)oc2c1ccc1oc(/C(=N/O)c3ccccc3)c(C)c12	15-hLO inh 7.9µM
COc1ccc(Oc2ncc3nc(-c4ccc(OC)cc4)c(=O)n(C4CC4)c3n2)cc1	Caspase-1 inhib inconclusive, Casp7 inh inconclusive
CCN(CC)c1ccc(/C=N/NC(=O)c2ccc(O)cc2)cc1	Caspase-1 inhib inconclusive, 15-hLO inh inconclusive (no result: Tau filament bind)
CC1=C(SCCC#N)S/C(=C2\SC(C)=C(SCCC#N)S2)S1	Tau filament bind inconclusive, 15-hLO inh 13µM
CC[C@](N)(C(=O)O)C(C)C	none
CC(C)c1ccc(C2CC(=O)N3CN(Cc4ccco4)CSC3=C2C#N)cc1 (configuration not stated)	Tau filament bind inconclusive, 15-hLO inh 13µM
Oc1c(Cl)cc(Cl)c2c1NCCC2	Tau filament bind inconclusive, 15-hLO inh 1.6µM
CC(C)c1ccc(/C=C2\C=C(c3ccc4ccccc4c3)OC2=O)cc1	none
CCc1ccc(CCC(=O)Nc2sc3c(c2C#N)CCCC3)o1	15-hLO inh 16µM

Source: PubChem
